These results are taken from PubChem BioAssay (NCI).

Test systems include SK-MEL-2 melanoma; EKVX NSCLC; SN12C renal; UO-31 renal; TK-10 renal; ACHN renal; CAKI-1 renal; A498 renal; CCRF-CEM leukemia; MOLT-4 leukemia.
Holding throughout (assay): NCI-60 one-dose screen, 48 h (100 = growth as untreated, 0 = no growth, -100 = all killed)
What all share (conditions): 10 µM unless noted

Compounds without any hit were thinned out: in the full panel of roughly 83,000, 20% have a hit.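 Cells were grown in 96-well plates and exposed to the test compound at a single concentration for 48 hours; results are reported as percent growth, with values below 10 considered active.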 Values without a mark were called inactive. Activity calls are given as the source filed them.

For `CCc1c(C)c2ccc(O)c(-c3cc(-c4ccccc4)c(C#N)c(=O)[nH]3)c2oc1=O`, the growth with SK-MEL-2 melanoma is 117%; in the assay with EKVX NSCLC it was 101%; with SN12C renal, 105%; in the assay with UO-31 renal it was 62.9%; in the assay on TK-10 renal, 124%; in the assay on ACHN renal it was 103%. In addition, the growth is 70% with CAKI-1 renal, 116% in the assay on A498 renal, 103% with CCRF-CEM leukemia and 98.3% with MOLT-4 leukemia.

As to `O=C(CCl)N1c2ccccc2Oc2ccc3ccccc3c21`, the growth was 20.2% in the assay with SK-MEL-2 melanoma; 59.1% with EKVX NSCLC; -57.6% (active) in the assay on SN12C renal; -92.1% (active) in the assay on UO-31 renal; -9.22% (active) with TK-10 renal; -95.9% (active) with ACHN renal. Besides, the growth in the assay with CAKI-1 renal was -45.6% (active); in the assay with A498 renal it was 110%; in the assay with CCRF-CEM leukemia it was 0.604% (active); in the assay on MOLT-4 leukemia, -4.23% (active).

For `O=C1/C(=C/c2cc(F)cc(F)c2)Cc2cc(F)cc(F)c21`, the growth with SK-MEL-2 melanoma was 93.7%; with EKVX NSCLC, 88%; with SN12C renal, 106%; with UO-31 renal, 70.9%; with TK-10 renal, 102%; in the assay with ACHN renal it was 92.7%. In addition, the growth in the assay with CAKI-1 renal is 77.6%; in the assay on A498 renal, 90.2%; in the assay on CCRF-CEM leukemia, 110%; in the assay with MOLT-4 leukemia, 87.3%.

As to `Cc1nc(N)nc2c1CCC(Nc1ccccc1)S2` (stereo not given), the growth was 102% in the assay on SK-MEL-2 melanoma; 103% in the assay with EKVX NSCLC; 101% with SN12C renal; 79.2% in the assay on UO-31 renal; 105% in the assay with TK-10 renal; 102% with ACHN renal. Moreover, the growth with CAKI-1 renal is 94%; in the assay with A498 renal it was 97%; with CCRF-CEM leukemia, 90.9%; in the assay with MOLT-4 leukemia it was 90.2%.

With `COc1ccc2c(c1)OC1=C(C(=O)OC1)C2c1cc(OC)c2c(c1)OCCO2` (stereo not given), the growth is 41.3% in the assay on SK-MEL-2 melanoma; 55.5% in the assay with EKVX NSCLC; 27.5% in the assay on SN12C renal; 46.2% in the assay on UO-31 renal; 76.2% with TK-10 renal; 27.8% with ACHN renal. Further, the growth with CAKI-1 renal is 48.1%; in the assay on A498 renal, -1.6% (active); with CCRF-CEM leukemia, 15%; in the assay with MOLT-4 leukemia, 20.8%.

Consider `COc1ccc(CC2c3cc(OC)c(OC)cc3CC[N+]2(C)CCC(=O)OCCCCCOC(=O)CC[N+]2(C)CCc3cc(OC)c(OC)cc3C2Cc2ccc(OC)c(OC)c2)cc1OC` (stereo not given), for which the growth in the assay with SK-MEL-2 melanoma is 98.7%; in the assay with EKVX NSCLC, 101%; in the assay on SN12C renal it was 81.2%; in the assay with UO-31 renal, 66.2%; in the assay with TK-10 renal, 124%; with ACHN renal, 97.1%. Further, the growth with CAKI-1 renal is 87.4%; in the assay with A498 renal it was 66%; in the assay with CCRF-CEM leukemia it was 94.1%; with MOLT-4 leukemia, 80.4%.

Consider `CN1C(=O)N(C)C2C1NN=c1s/c(=C\c3ccsc3)c(=O)n12` (stereo not given), for which the growth in the assay with SK-MEL-2 melanoma was 56.4%; in the assay on EKVX NSCLC, 65.8%; in the assay with SN12C renal it was 58.8%; in the assay with UO-31 renal, 56%; with TK-10 renal, 76.8%; in the assay on ACHN renal, 47%. Moreover, the growth in the assay with CAKI-1 renal was 35.7%; with A498 renal it was 7.47% (active); with CCRF-CEM leukemia, 28.8%; in the assay on MOLT-4 leukemia, 49.7%.

With `COc1cc(/C=C/c2cc(/C=C/c3ccc(O)c(OC)c3)n(C(=O)Nc3ccc(F)c(Cl)c3)n2)ccc1O`, the growth in the assay on SK-MEL-2 melanoma was -25% (active); in the assay on EKVX NSCLC it was -17.7% (active); in the assay with SN12C renal, 2.06% (active); in the assay on UO-31 renal, -17% (active); in the assay on TK-10 renal it was 24%; with ACHN renal it was 5.73% (active). For the same molecule, the growth was -39.1% (active) with CAKI-1 renal, -13.6% (active) with A498 renal, 0.872% (active) with CCRF-CEM leukemia and -17.7% (active) with MOLT-4 leukemia.

Turning to `CN1C(=O)NC(Cc2c[nH]c3c(Cl)cccc23)C1=O` (stereo not given), the growth with SK-MEL-2 melanoma is 106%; in the assay with EKVX NSCLC it was 118%; in the assay on SN12C renal it was 101%; in the assay on UO-31 renal, 78.5%; with TK-10 renal, 147%; in the assay on ACHN renal, 99.3%. The growth with CAKI-1 renal was 125%; in the assay on A498 renal, 106%; with CCRF-CEM leukemia it was 113%; with MOLT-4 leukemia it was 111%.

As for `CCCCCCCCCCCCCCCC1=NC(C)(C)CN1C(C)C`, the growth is -67.9% (active) with SK-MEL-2 melanoma; 5.51% (active) with EKVX NSCLC; -36.3% (active) in the assay on SN12C renal; -57.5% (active) in the assay on UO-31 renal; -74.2% (active) with TK-10 renal; -58.3% (active) in the assay with ACHN renal. In addition, the growth in the assay with CAKI-1 renal was -45.4% (active); in the assay on A498 renal it was 63.4%; in the assay on CCRF-CEM leukemia, -56.3% (active); in the assay on MOLT-4 leukemia, -59.8% (active).

For the molecule `CN(C)CCCn1c(=O)c2cc([N+](=O)[O-])ccc2c2cnc3[nH]ccc3c21`, the growth in the assay on SK-MEL-2 melanoma is 53.7%; with EKVX NSCLC, 62.2%; in the assay with SN12C renal it was 47%; in the assay on UO-31 renal, 33.1%; in the assay with TK-10 renal it was 50.5%; in the assay with ACHN renal it was 27.9%. In addition, the growth in the assay on CAKI-1 renal was 79.5%; in the assay on A498 renal it was 39.5%; with CCRF-CEM leukemia it was -26.4% (active); in the assay on MOLT-4 leukemia it was 8.62% (active).

Take `COc1ccc(-c2nc3c(c(-c4ccc(Cl)cc4)nn3-c3ccccc3)c(-c3ccc(O)cc3)c2C#N)cc1`: the growth in the assay with SK-MEL-2 melanoma is 62.4%; in the assay with EKVX NSCLC, 49.6%; in the assay on SN12C renal it was -26.7% (active); in the assay on UO-31 renal, 36.8%; with TK-10 renal, 93.7%; in the assay with ACHN renal it was 50.7%. The growth in the assay with CAKI-1 renal was 40.1%; with A498 renal, 61.4%; in the assay on CCRF-CEM leukemia, 12.6%; in the assay with MOLT-4 leukemia, 14.4%.

Turning to `CC(C)CCSc1nc(-c2ccc(F)cc2)c(C#N)c(N2CCN(C)CC2)n1`, the growth with SK-MEL-2 melanoma was 77.4%; in the assay with EKVX NSCLC, 87.8%; with SN12C renal, 88.8%; in the assay with UO-31 renal, 51.3%; with TK-10 renal it was 88.2%; with ACHN renal, 76.5%. The growth in the assay with CAKI-1 renal is 60.8%; in the assay on A498 renal, 69.7%; with CCRF-CEM leukemia, 78.9%; with MOLT-4 leukemia, 72.5%.
